Screens as filed in PubChem.
This is a sample that favours compounds with a hit; in the whole collection about 3% have one here.
LMP1 NFkB inh = EBV LMP1-driven NF-kappaB luciferase reporter inhibitors, primary screen, cell-based, luminescence, single point | actives 0.69% (n = 350,000) | LMP1-induced NF-kappaB luciferase reporter cells | AID 504558, 2011 | inhibition, % at 12.5 µM; in the data active = inhibition above about 41%;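 note: 0% = neutral control wells and 100% = reference inhibitor control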
HIF-2a block = HIF-2a reporter inhibitors, primary screen, luminescence, 786-0 RCC cells. 786-0 RCC cells HIF-2a reporter, luciferase luminescence, overnight. inhibition, % at 18.8 µM. actives 0.72% (n = 360,000). AID 624352, 2012;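 active = inhibition of the luminescence signal of 40% or more relative to plate controls, in a single-dose primary screen at 18.75 µM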
MITF TRPM1 inh = inhibitors of MITF-dependent TRPM1 promoter reporter, primary screen, cell-based, SK-MEL-5, single point, luciferase; actives 0.83% (n = 330,000); SK-MEL-5 TRPM1 promoter luciferase, 24 h; inhibition, % at 12.5 µM;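 active = mean inhibition across replicates of 60% or more, whatever share of single replicates reaches that level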
Peg3 prom inh = Peg3 promoter-driven luciferase inhibitors, primary screen, cell-based, HeLa, luciferase luminescence; HeLa PEG-Prom luciferase reporter, overnight; inhibition, % at 20 µM; actives 1.7% (n = 360,000); AID 588405, 2011;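 active = inhibition of at least 50% at 20 µM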
KKLEB tox = cytotoxicity in KKLEB CF airway cells, primary screen, cytotoxicity control for CF NF-kB inhibitor project, cell-based, uHTS, fluorescence assay plates | activity change (cytotoxicity), % at 5 µM | AID 602141, 2011 | KKLEB CF airway cells viability, ATPlite luminescence, overnight; hits give low values; cells stimulated with P. aeruginosa culture filtrate | actives 0.36% (n = 360,000);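 active = corrected activity change at or below -50% at 5 µM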
CF NFkB inh = inhibitors of PAF-induced NF-kB signaling, primary screen, cell-based, GFP fluorescence, uHTS; KKLEB NF-kB-GFP reporter, GFP fluorescence overnight; inhibition, % at 5 µM; actives 0.86% (n = 360,000);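 active = at least 50% inhibition at 5 µM, scaled per plate between neutral and stimulator controls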;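 note: PAF is a Pseudomonas aeruginosa culture filtrate used as stimulus; plate controls were PAF-stimulated DMSO wells for no effect and unstimulated DMSO wells for full effect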
The depositor's hits bear a star; u = inconclusive; x = not tested or not shown.

SMILES	LMP1 NFkB inh	HIF-2a block	MITF TRPM1 inh	Peg3 prom inh	KKLEB tox	CF NFkB inh
CCN(CC)CCNCC(O)(c1ccc(Cl)cc1)c1ccc(Cl)cc1	-8	-1	4	-1	-6	-2
CC(C)Cc1nc(Cl)c(C#N)c2c1CCCC2	2	17	0	18	2	36
COc1ccc(C(=O)c2coc(-c3ccccc3C(=O)O)c2C(=O)O)cc1	-6	20	6	0	11	-5
COC(=O)C[C@@H]1C[C@@H]2c3cc(NC(=O)Cc4ccncc4)ccc3O[C@@H]2[C@@H](CO)O1	13	6	x	-3	-6	4
CC1N=C(SCC(=O)c2ccc(F)cc2)N2C(C)N=C(SCC(=O)c3ccc(F)cc3)N12 (stereo not drawn)	-19	-14	x	-23	-16	-1
COc1ccc(-[n+]2c(C)cc(/C=C3\Sc4ccccc4N3C)cc2C)cc1	-7	53*	101*	115*	-31	-82
CNC1=C(N(C(C)=O)c2ccc(Br)cc2)C(=O)c2ccccc2C1=O	25	60*	107*	102*	-62*	76*
CCOC(=O)[C@]12CCCC=C1N(Cc1ccccc1)C(=O)[C@H](CC(=O)NCc1cccc3ccccc13)C2	x	8	x	x	x	x
COCCCN1C(=O)C(CC(=O)NCc2cccs2)CC(C(=O)N(C(C)C)C(C)C)=C1C (stereo not drawn)	x	14	x	8	3	-30
CCOc1cc(/C=C2\COc3ccccc3C2=O)ccc1OCC(=O)N(C)C	13	25	12	62*	-12	19
CCCCCC(=O)N1C[C@@H](O)[C@H](n2cc(C3CC3)nn2)C[C@@H]1c1ccc(C)cc1	u	9	x	-3	-5	4
O=S1(=O)N[C@@H](Cc2ccccc2)COc2cccc(N3CCSCC3)c21	x	0	x	x	x	x
CCc1nc2ccc(C(=O)NCc3ccc4c(c3)OCO4)cn2c1N(C)C(=O)Cc1ccccc1	x	18	x	5	4	-6
O=C1C(F)=CC(COC(c2ccccc2)(c2ccccc2)c2ccccc2)OC1n1cc(F)c(=O)[nH]c1=O (stereo not drawn)	-3	87*	114*	98*	-82*	90*
CCOC(=O)[C@]12CCC=C1N(CCC1=CCCCC1)C(=O)[C@H](CC(=O)NCc1ccccc1)C2	x	-5	x	x	x	x
O=C(CSCc1nc2ccccc2[nH]1)Nc1ccccc1	59*	21	28	25	1	-5
COc1ccc(NC(=O)c2cc(C3CCCCN3C(=O)c3cccs3)on2)c(C)c1 (stereo not drawn)	x	8	x	19	5	-35
CC(C)N1CCC1(C)C(=O)Nc1ccc(-n2cccc2)cc1 (stereo not drawn)	x	-13	x	-11	-4	-11
O=C(Cn1nnc(-c2ccccc2NC(=O)c2ccccc2)n1)Nc1ccc2c(c1)OCCO2	7	-1	-11	-1	-54*	20
COc1cc2c(cc1N/C=C(\C#N)c1nc(-c3ccccc3)cs1)oc1ccccc12	5	12	-22	61*	-18	1
O=C(Nc1ccccc1)c1nnsc1S(=O)c1ccc(Cl)cc1 (stereo not drawn)	-21	35	24	88*	-25	56*
O=[N+]([O-])c1ccc(O)c(/C=N/Nc2ncnc3c2cnn3-c2ccccc2)c1	47*	-130	12	33	-17	34
O=C1Cc2ccccc2C(=O)N1Nc1ccccc1	-12	5	4	-6	5	-9
O=C(N/N=C/c1ccc(O)cc1)Nc1cccc2nsnc12	-10	-72	-53	32	-38	69*
Clc1ccc2c(NNc3ccccc3Cl)ccnc2c1	7	-11	6	-18	-3	4
Cc1cccc2c1NC(=O)C2(c1ccc(O)cc1)c1ccc(O)cc1	0	24	22	27	-45	48
